Measured values reported in PubChem BioAssay (NCI).
Compounds without any hit were thinned out: in the full panel of roughly 83,000, 20% have a hit.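 Method: cells in 96-well plates; compound added at one concentration; 48 h incubation; percent growth measured; values under 10 scored active.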 Unmarked numbers belong to inactive results. The source made the active and inactive calls.

tested on: MDA-MB-468 breast; test: NCI-60 one-dose screen, 48 h (100 = growth as untreated, 0 = no growth, -100 = all killed); conditions: 10 µM unless noted

SMILES | growth
O=S(=O)(NCCNc1nccc(-c2c(-c3ccccc3)nc3sccn23)n1)c1ccc(O)cc1 | 19.9%
CC(C)c1ccc(C(=O)Nc2sc3c(c2C(N)=O)CCC(=O)C3)cc1 | -47.6% (active)
Cn1nc(-c2ccc(Cl)cc2)nc2c(=O)n(C)c(=O)nc1-2 | -73.2% (active)
c1ccc(C2=NN[C@H](c3cn(-c4ccccc4)nc3-c3ccccc3)C2)cc1 | 28.2%
CC1(C)c2[nH]c3ccccc3c2C[C@]2(C)[C@H]3C(=O)C=C4[C@@H]5C[C@@](C)(C(N)=O)CC[C@]5(C)CC[C@@]4(C)[C@]3(C)CC[C@@H]12 | 56.4%
